What was measured:
Details in all cases: concentration: 1 μM,replicates: in singlicate; n = 1
[1] = test system: MAP3K15
[2] = test system: MAP3K1
[3] = test system: MAP3K2
[4] = test system: MAP3K3
[5] = test system: MAP3K4
[6] = test system: MAP4K2
[7] = test system: MAP4K3
[8] = test system: MAP4K4
[9] = test system: MAP4K5
[10] = test system: MAPKAPK2
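Also: KINOMEscan kinase panel screen.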

SMILES | %Inh [1] [%] | %Inh [2] [%] | %Inh [3] [%] | %Inh [4] [%] | %Inh [5] [%] | %Inh [6] [%] | %Inh [7] [%] | %Inh [8] [%] | %Inh [9] [%] | %Inh [10] [%]
C[C@@H](Oc1cc(-n2cnc3cc(-c4cnn(C)c4)ccc32)sc1C(N)=O)c1ccccc1Cl [GSK580432] | 12 | 90.6 | 20 | 20 | 37 | 60 | 93.8 | 32 | 98.9 | 0
COc1cccc(CNC(=O)NC2CCN(c3ccnc(Nc4cc(OC)c(OC)c(OC)c4)n3)C2)c1 (stereo not shown) [GSK1379765] | 0 | 10 | 0 | 0 | 0 | 0 | 1 | 1 | 3 | 46
O=C(Nc1ccc(Oc2ccc3nc(NC(=O)C4CC4)cn3n2)c(F)c1)c1cccn(-c2ccccc2)c1=O | 0 | 0 | 0 | 15 | 24 | 0 | 4 | 1 | 0 | 13
C[C@@H](Oc1cc(-n2cnc3ccc(-c4ccncc4)cc32)sc1C(N)=O)c1ccccc1Cl [GSK483724] | 0 | 41 | 4 | 0 | 21 | 10 | 10 | 11 | 15 | 0
NC(=O)Nc1sc(-c2ccc(F)cc2)cc1C(N)=O [GW789449] | 16 | 10 | 85 | 72 | 18 | 23 | 0 | 26 | 13 | 0
CN(c1ccc2c(c1)nc(NCc1ccc(F)cc1)n2C)c1ccnc(Nc2ccc(CS(C)(=O)=O)cc2)n1.Cl [GW813244] | 24 | 26 | 31 | 23 | 2 | 0 | 40 | 10 | 11 | 0
Cl.c1ccc(Oc2ccc(Nc3ccnc4cc(-c5ccc(CN6CCNCC6)o5)ccc34)cc2)nc1 [GW567142] | 3 | 1 | 0 | 0 | 0 | 0 | 0 | 0 | 13 | 0
CSc1nccc(-c2c(-c3ccc(F)cc3)ncn2CCCN2CCOCC2)n1.Cl [SB-217146] | 0 | 0 | 23 | 1 | 0 | 0 | 0 | 0 | 0 | 0
Cc1ccn2nc(-c3ccc(F)cc3)c(-c3ccncc3)c2c1.Cl [GW457859] | 0 | 0 | 0 | 0 | 0 | 2 | 0 | 14 | 0 | 15
CC(=O)c1c(-c2ccncc2)[nH]c(-c2ccncc2)c1C [GW493036] | 0 | 5 | 0 | 0 | 9 | 0 | 0 | 16 | 0 | 23
O=C1NCCc2[nH]c(-c3ccncc3)cc21 | 85 | 5 | 0 | 23 | 3 | 52 | 15 | 25 | 6 | 
Nc1nccc(-c2ccc3c(N)n[nH]c3c2)n1 [GSK1034945] | 0 | 20 | 10 | 0 | 5 | 67 | 4 | 6 | 0 | 79
COc1cc(Nc2nccc(N3CCC(NC(=O)c4cccc(C#N)c4)C3)n2)cc(OC)c1OC (stereo not shown) [GSK1379751] | 0 | 2 | 19 | 0 | 0 | 0 | 0 | 0 | 0 | 0
CS(=O)(=O)Nc1ccc(-c2ccnc3[nH]ccc23)cc1 [GSK993273] | 37 | 18 | 58 | 32 | 0 | 30 | 44 | 2 | 0 | 0
CS(=O)c1ccc(-c2coc3ccc(-c4n[nH]c(=O)o4)cc23)cc1 (stereo not shown) | 37 | 0 | 0 | 11 | 5 | 2 | 1 | 0 | 0 | 0
O=C(Nc1n[nH]c2cc(-c3ccco3)ccc12)C1CC1 [SB-737447] | 17 | 0 | 23 | 24 | 0 | 2 | 5 | 21 | 0 | 0
O=C(NOCC1CC1)c1cc(Br)c(F)c(F)c1Nc1ccc(I)cc1Cl | 0 | 0 | 0 | 0 | 0 | 0 | 0 | 0 | 0 | 0

— paper PMC5540273 (PLoS ONE, 2017)
